Reference: PubChem BioAssay (NCI)
About 83,000 compounds went through this panel and 20% of them were active in at least one assay; those are over-represented in the sample as a whole.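 In brief: 96-well plates, 48 h treatment, single concentration, percent growth endpoint.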 Values without a mark were called inactive. The source made the active and inactive calls. Rule for the calls: active = growth percent below 10; inactive = the rest.

Experiments:
Assay in all cases: NCI-60 one-dose screen, 48 h (100 = growth as untreated, 0 = no growth, -100 = all killed)
Conditions in all cases: 10 µM unless noted
HCT-15 colon = test system: HCT-15 colon
HT29 colon = test system: HT29 colon
SNB-75 CNS = test system: SNB-75 CNS
SNB-19 CNS = test system: SNB-19 CNS
U251 CNS = test system: U251 CNS
PC-3 prostate = test system: PC-3 prostate
SK-MEL-5 melanoma = test system: SK-MEL-5 melanoma
UACC-62 melanoma = test system: UACC-62 melanoma
SK-MEL-28 melanoma = test system: SK-MEL-28 melanoma
SK-MEL-2 melanoma = test system: SK-MEL-2 melanoma
EKVX NSCLC = test system: EKVX NSCLC
SN12C renal = test system: SN12C renal
UO-31 renal = test system: UO-31 renal
TK-10 renal = test system: TK-10 renal
ACHN renal = test system: ACHN renal
CAKI-1 renal = test system: CAKI-1 renal
A498 renal = test system: A498 renal
CCRF-CEM leukemia = test system: CCRF-CEM leukemia
MOLT-4 leukemia = test system: MOLT-4 leukemia
LOX IMVI melanoma = test system: LOX IMVI melanoma

Row | Compound | growth (HCT-15 colon) | growth (HT29 colon) | growth (SNB-75 CNS) | growth (SNB-19 CNS) | growth (U251 CNS) | growth (PC-3 prostate) | growth (SK-MEL-5 melanoma) | growth (UACC-62 melanoma) | growth (SK-MEL-28 melanoma) [%] | growth (SK-MEL-2 melanoma) | growth (EKVX NSCLC) [%] | growth (SN12C renal) [%] | growth (UO-31 renal) | growth (TK-10 renal) | growth (ACHN renal) [%] | growth (CAKI-1 renal) | growth (A498 renal) [%] | growth (CCRF-CEM leukemia) | growth (MOLT-4 leukemia) | growth (LOX IMVI melanoma)
1 | CC(=O)OC[C@]12CC[C@@H](/C(C)=N/O)[C@@H]1[C@H]1CC[C@@H]3[C@@]4(C)CCCNC(C)(C)[C@@H]4CC[C@@]3(C)[C@]1(C)CC2 | 60.1% | 59.6% | 63.9% | 83.1% | 68.7% | 42.5% | 51.3% | 66.5% | 86 | 94.5% | 84.6 | 75.3 | 61.2% | 82.4% | 88 | 36.7% | 59.3 | 52.1% | 35.6% | –
2 | Cn1c2c(c3ccc(Cl)cc31)-n1cccc1C2=O | 83.5% | 70.8% | 87.5% | 85.5% | 89.3% | 101% | 98.4% | 89.8% | 109 | 84.6% | 86.4 | 74.5 | 57.5% | 88.2% | 78.2 | 83.2% | 89.6 | 85.7% | 64.2% | –
3 | C=C(C)[C@@H]1CC[C@]2(C(=O)N3CCCNCC3)CC[C@]3(C)[C@H](CC[C@@H]4[C@@]5(C)CCC(=O)C(C)(C)[C@@H]5CC[C@]43C)[C@@H]12 | 84.1% | 61% | 56.9% | 91.2% | 78% | 78.3% | 94.1% | 99.1% | 103 | 118% | 98.3 | 84 | 85.5% | 127% | 105 | 67.8% | 89.5 | 84.2% | 63.3% | –
4 | C=C(C)[C@@H]1CC[C@]2(CN)CC[C@]3(C)[C@H](CC[C@@H]4[C@@]5(C)CCC(=O)NC(C)(C)[C@@H]5CC[C@]43C)[C@@H]12 | 38.7% | 11.5% | 85.5% | 78.4% | 53.4% | 37.4% | 61.6% | 82.5% | 89.2 | 98.8% | 87.3 | 65.6 | 58.9% | 114% | 69.1 | 59.9% | 96.2 | 20.9% | 21.5% | –
5 | CC(CNc1nc(Nc2ccc(Cl)c(Cl)c2)nc(C(Cl)(Cl)Cl)n1)N(C)C (stereo unspecified) | -27.7% (active) | -76.3% (active) | -18.9% (active) | -1.09% (active) | -82.6% (active) | -40.3% (active) | -56.9% (active) | -4.78% (active) | – | -92.1% (active) | 18.5 | 16.2 | -3.58% (active) | -61.7% (active) | – | -19.1% (active) | 22.8 | -3.41% (active) | -49.4% (active) | -57.2% (active)
6 | CC1(C)NCCC[C@]2(C)[C@H]3CC[C@@H]4[C@H]5[C@H](C(=O)/C=C/c6ccccn6)CC[C@]5(CO)CC[C@@]4(C)[C@]3(C)CC[C@@H]12 | -4.7% (active) | -13.5% (active) | 105% | 77.6% | -21.6% (active) | 22.2% | 56.3% | 72.8% | 88.3 | 108% | 101 | 62.4 | 66.8% | 176% | 73.4 | 32.7% | 84 | 12.3% | 3.77% (active) | –
7 | O=C1C(=O)N(CCCCn2cc(-c3ccccc3)nn2)c2ccccc21 | 105% | 112% | 95% | 99.7% | 107% | 94.3% | 100% | 95.7% | 113 | 122% | 93.9 | 94.3 | 75.3% | 136% | 103 | 92% | 110 | 97.2% | 101% | –
8 | C=C(C)[C@@H]1CC[C@]2(C(=O)N3CCN(C)CC3)CC[C@]3(C)[C@H](CC[C@@H]4[C@@]5(C)C/C(=C/c6ccc(C(F)(F)F)cc6)C(=O)C(C)(C)[C@@H]5CC[C@]43C)[C@@H]12 | 86.5% | 95.7% | 80.7% | 97.3% | 87.1% | 78.8% | 99.1% | 96.3% | 104 | 106% | 87.7 | 92.9 | 73.5% | 105% | 96.4 | 68.7% | 97.4 | 88% | 63.8% | –
